This passage reports growth results from PubChem BioAssay (NCI).

The structures appear in SMILES notation. The panel holds about 83,000 compounds, 20% with a hit somewhere; the sample as a whole holds those more often.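 Values shown are percent growth following 48 h exposure of cells in 96-well plates to a single concentration of compound; below 10 was considered active.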 Active and inactive are the calls of the source.

For the assay, the system named is SR leukemia. In words: NCI-60 one-dose screen, 48 h (100 = growth as untreated, 0 = no growth, -100 = all killed). As to conditions: 10 µM unless noted.
With `N#Cc1nc(-c2ccc(Cl)cc2)cc(-c2ccc(Nc3nc(N4CCCCC4)nc(N4CCCCC4)n3)cc2)c1N`, the growth was 105% (inactive).

Take `C#CC[C@@H]1C[C@]2(C)[C@H]3CC=C4[C@H]5[C@@H](C)[C@H](C)CC[C@]5(C(=O)NCCCCN)CC[C@@]4(C)[C@]3(C)CC[C@H]2C(C)(C)[C@H]1OC(C)=O`: the growth is -19.2% (active).

As to `Cn1nc(C(F)(F)F)cc1-c1c[nH]c(OCc2ccc(Cl)cc2)c(-c2ccc(Cl)c(C(F)(F)F)c2)c1=O`, the growth is 27.5% (inactive).

With `COc1ccc(NC(=O)c2ccc(C(F)(F)F)nc2Nc2ccc(Cl)cc2C)cc1Cl`, the growth was 23.6% (inactive).

With `O=C(Cn1nncc1CN1C(=O)CSC1=O)Nc1ccc(F)cc1`, the growth is 124% (inactive).

Regarding `COc1ccc(NC(=O)/C=C/c2ccc(Cl)c(Cl)c2)cn1`, the growth is 95.2% (inactive).

On to `CCCCNCC(O)c1cc(-c2ccc(C(F)(F)F)cc2)nc(-c2ccc(C(F)(F)F)cc2)c1` (stereo unspecified), for which the growth is -63.7% (active).

In the case of `CCCc1cc2c(cc1CN(Cc1cc3c(cc1CCC)OCO3)C(=N)OCC)OCO2`, the growth was 91.2% (inactive).

In the case of `CCCNC(=S)N/N=C(\C)c1ccccn1`, the growth is 10% (inactive).

On to `C#CC[C@@H]1C[C@]2(C)[C@H]3CC[C@@H]4[C@H]5C(C(=C)C)CC[C@]5(C(=O)NCCCN5CCN(CCCN)CC5)CC[C@@]4(C)[C@]3(C)CC[C@H]2C(C)(C)[C@H]1OC(C)=O` (stereo partly specified), for which the growth was -13.6% (active).

Turning to `COc1cc2nccc(Oc3ccc(NC(=O)C4(C(=O)Nc5c(F)cc(F)cc5F)CC4)cc3)c2cc1Oc1ccc(N)cn1`, the growth is 58.5% (inactive).
